Inhibition data for 14 compounds are collected here from ChEMBL document CHEMBL3433997, “St. Jude Leishmania screening dataset” (2016).

Holding throughout (assay type): functional
Experiment [1] has as its target Solute carrier family 2, facilitated glucose transporter member 1 (Homo sapiens) (UniProt P11166). Put plainly: ST_JUDE_LEISH: Cytotoxicity at 2uM final concentration against transgenic Leishmania Mexicana promastigotes LmGLUT1 that are glucose transport deficient and complemented with the human glucose transporter GLUT1. Activity is measured by DNA content using SYBR green in vitro.

Experiment [2] deals with Hexose transporter 1 (Plasmodium falciparum) (UniProt O97467). The experiment is described as follows: ST_JUDE_LEISH: Cytotoxicity at 2uM final concentration against transgenic Leishmania Mexicana promastigotes LmPfHT that are glucose transport deficient and complemented with the Plasmodium falciparum hexose transporter. Activity is measured by DNA content using SYBR green in vitro.

The target of experiment [3] is Glucose transporter (Leishmania mexicana) (UniProt O61059). Put plainly: ST_JUDE_LEISH: Cytotoxicity at 2uM final concentration against transgenic Leishmania Mexicana promastigotes LmGT2 that are glucose transport deficient and complemented with the L. Mexicana glucose transporter 2. Activity is measured by DNA content using SYBR green in vitro.

Sequence of Solute carrier family 2, facilitated glucose transporter member 1 (Homo sapiens) (P11166 whole entry): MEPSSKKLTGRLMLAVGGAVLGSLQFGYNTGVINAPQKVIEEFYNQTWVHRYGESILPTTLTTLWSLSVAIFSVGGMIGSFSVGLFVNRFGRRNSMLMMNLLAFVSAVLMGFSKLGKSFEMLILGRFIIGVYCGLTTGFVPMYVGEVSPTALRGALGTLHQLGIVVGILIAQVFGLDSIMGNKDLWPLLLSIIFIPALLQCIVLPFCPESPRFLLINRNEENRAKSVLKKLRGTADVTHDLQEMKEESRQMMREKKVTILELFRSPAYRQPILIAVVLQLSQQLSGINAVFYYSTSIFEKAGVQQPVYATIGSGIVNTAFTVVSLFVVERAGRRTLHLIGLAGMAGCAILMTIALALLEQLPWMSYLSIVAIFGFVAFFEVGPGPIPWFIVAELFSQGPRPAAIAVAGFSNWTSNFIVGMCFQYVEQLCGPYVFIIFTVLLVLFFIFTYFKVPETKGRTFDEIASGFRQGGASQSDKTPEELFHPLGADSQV

Turning to `O=C(Nc1ccc2[nH]c(-c3ccc4nc(NC(=O)C5CCCCC5)sc4c3)nc2c1)C1CCCCC1`, the inhibition – broadly, the change of the read-out against control, counted positive when it falls – was 0.5% in experiment [1], -0.34% in experiment [2] and -1.71% in experiment [3].

As for `CC(C)(C)C(=O)Nc1ccc(N2CCN(C(c3ccccc3)c3ccccc3)CC2)c(Cl)c1`, the inhibition in experiment [1] came out at 8.85%; in experiment [2] it was 7.04%; in experiment [3], 4.93%.

For `N#Cc1cccc(Nc2nccc(NCC(O)c3ccc(C(F)(F)F)cc3)n2)c1` (configuration not stated), the inhibition in experiment [1] was found to be 3.05%; in experiment [2] it was 3.09%; in experiment [3], 0.03%.

`O=C(Nc1ccccc1)N(Cc1cccc(-c2ccc(CNCCc3ccccc3)cc2)c1)C1CCN(Cc2ccccc2)CC1`: the inhibition was 0.46% in experiment [1], -0.56% in experiment [2] and 0.13% in experiment [3].

Consider `COc1ccc2nc(-c3ccccc3)cc(N/N=C/c3ccc([N+](=O)[O-])cc3)c2c1`, for which the inhibition in experiment [1] worked out at 6.36%; in experiment [2], 6.3%; in experiment [3], 2.43%.

`Cc1cc(N[C@@H](Cc2ccccc2)C(=O)NC2CCCC2)nc(NCC2CCCCC2)n1`: the results for the inhibition in experiment [1], in experiment [2] and in experiment [3] were 3.03%, 3.67% and 0.45%, respectively.

Regarding `Cc1cccc2nc(-c3ccc(-c4cccc(CN5CCCC5CN)c4)cc3)[nH]c12` (configuration not stated), the inhibition in experiment [1] stood at 1.08%; in experiment [2], 1.46%; in experiment [3] it was 1.07%.

Turning to `Cc1cc(=O)[nH]c2cc(Nc3ccnc(Nc4cccc(C(N)=O)c4)n3)ccc12`, the inhibition in experiment [1] was determined as 3.02%; in experiment [2], 3.83%; in experiment [3], 3.24%.

Turning to `N=C(N)NN=CC(=O)Nc1ccc(Cl)cc1`, the results for the inhibition in experiment [1], in experiment [2] and in experiment [3] were 7.68%, 11.3% and 8.24%, respectively.

As to `CCn1cnc2c(N3CCCCS3(=O)=O)cc(C(=O)N[C@@H](Cc3ccccc3)[C@H](O)CNC3CCOCC3)cc21`, the inhibition came out at 3.99% in experiment [1], 2.96% in experiment [2] and 3.34% in experiment [3].

For `COc1ccc(CNc2ncnc3c2[nH]c2ccc(F)cc23)cc1`, the inhibition in experiment [1] was found to be 7.12%; in experiment [2] it was 7.69%; in experiment [3] it was 4.52%.

With `NC1CCCN(Cc2cccc(-c3cccc(-c4nc5ccccc5[nH]4)c3)c2)C1` (configuration not stated), the inhibition in experiment [1] stood at 8.27%; in experiment [2] it was 6.48%; in experiment [3] it was 5.75%.

In the case of `CC(=O)Nc1ccc(Nc2c3ccccc3nc3ccccc23)cc1`, the inhibition was determined as 8.17% in experiment [1], 7.37% in experiment [2] and 0.02% in experiment [3].

Turning to `CC(=O)c1ccc(NC(=O)Nc2ccc(N(C)c3ccnc(NC4CC4)n3)cc2)cc1`, the inhibition is -0.95% in experiment [1], -3.95% in experiment [2] and 0.62% in experiment [3].
